Test systems include NCI-H23 lung; NCI-H226 lung; NCI-H322M lung; HOP-62 NSCLC; NCI-H460 lung; HOP-92 NSCLC; NCI-H522 lung; A549/ATCC NSCLC; 786-0 renal; COLO 205 colon; DU-145 prostate; K-562 leukemia; MALME-3M melanoma; MDA-MB-231 breast; RXF 393 renal; SF-268 CNS; SF-295 CNS; SF-539 CNS; UACC-257 melanoma; M14 melanoma.
Experiment in all cases: NCI-60 one-dose screen, 48 h (100 = growth as untreated, 0 = no growth, -100 = all killed)
Conditions in all cases: 10 µM

The values below come from PubChem BioAssay (NCI).

Compounds without any hit were thinned out: in the full panel of roughly 83,000, 20% have a hit.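 Note: values are percent growth. 100 is the growth of untreated cells, values between 100 and 0 indicate rising inhibition; between -100 and 0 indicates cell death.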 A number with no mark means an inactive call. Active and inactive are the calls of the source. How the source made its calls: active means growth percent below 10; inactive means the rest.

Regarding `COc1ccc(-c2nc(-c3ccccc3)c(-c3ccccc3)[nH]2)cc1OC1CCCC1`, the growth was 73.1% with NCI-H23 lung; 88.9% in the assay on NCI-H226 lung; 66% in the assay on NCI-H322M lung; 113% in the assay with HOP-62 NSCLC; 61.4% with NCI-H460 lung; 12.6% in the assay with HOP-92 NSCLC. The growth was 36.1% with NCI-H522 lung; 61.8% with A549/ATCC NSCLC; 78.6% in the assay with 786-0 renal; 86.3% in the assay with COLO 205 colon; 86.4% in the assay with DU-145 prostate; 31.6% in the assay on K-562 leukemia. The growth in the assay with MALME-3M melanoma is 103%; in the assay on MDA-MB-231 breast, 18.7%; in the assay with RXF 393 renal, 13.7%; in the assay with SF-268 CNS it was 73.7%; with SF-295 CNS, 52.9%; in the assay on SF-539 CNS it was 63.3%. Also, the growth is 79.9% with UACC-257 melanoma and 56.1% in the assay on M14 melanoma.

For `CN1CCN(c2nc(-c3cccnc3)nc3sc4c(c23)CCCCCC4)CC1`, the growth in the assay with NCI-H23 lung is 93.7%; in the assay with NCI-H226 lung, 93.1%; with NCI-H322M lung, 99.3%; in the assay on HOP-62 NSCLC, 85.5%; in the assay on NCI-H460 lung it was 98%; with HOP-92 NSCLC it was -2.98% (active). For the same compound, the growth was 103% with NCI-H522 lung; 91.2% in the assay on A549/ATCC NSCLC; 92.8% in the assay on 786-0 renal; 102% in the assay with COLO 205 colon; 98.9% in the assay with DU-145 prostate; 13.6% in the assay on K-562 leukemia. Besides, the growth with MALME-3M melanoma is 106%; in the assay with MDA-MB-231 breast it was 78.9%; in the assay with RXF 393 renal, 79.4%; in the assay on SF-268 CNS, 80.3%; in the assay on SF-295 CNS, 75.6%; with SF-539 CNS it was 93.3%. Moreover, the growth is 102% in the assay on UACC-257 melanoma and 101% in the assay on M14 melanoma.

For `CCCCCCCCCCCC(c1ccccc1)N(C)C` (stereo not given), the growth in the assay with NCI-H23 lung is 102%; in the assay with NCI-H226 lung it was 97.2%; in the assay with NCI-H322M lung, 103%; in the assay with HOP-62 NSCLC, 119%; in the assay with NCI-H460 lung, 105%; in the assay on HOP-92 NSCLC it was 74.2%. For the same compound, the growth is 103% in the assay on NCI-H522 lung; 97.5% in the assay on A549/ATCC NSCLC; 104% in the assay with 786-0 renal; 101% in the assay with COLO 205 colon; 104% in the assay on DU-145 prostate; 78.9% with K-562 leukemia. Besides, the growth in the assay with MALME-3M melanoma was 107%; in the assay with MDA-MB-231 breast, 76.7%; in the assay with RXF 393 renal it was 92.5%; in the assay on SF-268 CNS it was 111%; with SF-295 CNS it was 97.9%; in the assay with SF-539 CNS, 103%. In addition, the results for the growth in the assay with UACC-257 melanoma and with M14 melanoma were 103% and 104%, respectively.

Take `COc1ccc(-c2nnc(COc3ccc(NC(=O)Nc4cccc(C(F)(F)F)c4)cc3F)o2)cc1`: the growth in the assay on NCI-H23 lung was 56.6%; with NCI-H226 lung it was 87.9%; in the assay with NCI-H322M lung, 43.4%; in the assay on HOP-62 NSCLC, 67.4%; with NCI-H460 lung, 39.3%; in the assay with HOP-92 NSCLC, 25.5%. Moreover, the growth was -21.2% (active) in the assay on NCI-H522 lung; 57.8% in the assay on A549/ATCC NSCLC; 78.9% in the assay on 786-0 renal; 88.1% with COLO 205 colon; 71.9% with DU-145 prostate; 45.3% in the assay with K-562 leukemia. In addition, the growth was 60.5% in the assay on MALME-3M melanoma; 42.5% in the assay with MDA-MB-231 breast; 86.6% with RXF 393 renal; 75.1% in the assay with SF-268 CNS; 64.2% in the assay with SF-295 CNS; 57.6% in the assay on SF-539 CNS. The growth in the assay with UACC-257 melanoma was 71.8%; in the assay with M14 melanoma it was 60.8%.

For the compound `CC(C)C[C@H](NC(=O)CCn1ccc2ccccc2c1=O)B(O)O`, the growth in the assay with NCI-H23 lung was 63.4%; in the assay on NCI-H226 lung, -16.2% (active); in the assay on NCI-H322M lung it was 91%; in the assay with HOP-62 NSCLC, 82.7%; in the assay on NCI-H460 lung, 93.8%; with HOP-92 NSCLC it was 90.1%. In addition, the growth in the assay on NCI-H522 lung is 19.9%; with A549/ATCC NSCLC, 58%; with 786-0 renal, 48.5%; with COLO 205 colon, 48.7%; with DU-145 prostate, 59.6%; in the assay on K-562 leukemia, 62.7%. The growth in the assay with MALME-3M melanoma is 38.2%; in the assay with MDA-MB-231 breast, 53.8%; in the assay with RXF 393 renal it was -5.99% (active); with SF-268 CNS, 69.9%; with SF-295 CNS it was 41%; in the assay on SF-539 CNS it was -11.4% (active). Also, the growth with UACC-257 melanoma was 34.5%; in the assay on M14 melanoma, 38%.

Consider `O=S(=O)(NCl)c1ccccc1`, for which the growth with NCI-H23 lung is 104%; in the assay with NCI-H226 lung it was 110%; in the assay with NCI-H322M lung, 88.1%; in the assay on HOP-62 NSCLC, 110%; in the assay with NCI-H460 lung, 105%; in the assay on HOP-92 NSCLC, 108%. Further, the growth with NCI-H522 lung is 99.6%; in the assay on A549/ATCC NSCLC, 94.7%; with 786-0 renal, 95.9%; in the assay on COLO 205 colon, 113%; with DU-145 prostate it was 106%; in the assay on K-562 leukemia, 97.3%. Further, the growth was 97.5% in the assay on MALME-3M melanoma; 115% in the assay on MDA-MB-231 breast; 109% in the assay on RXF 393 renal; 99.9% in the assay with SF-268 CNS; 94.3% in the assay on SF-295 CNS; 106% with SF-539 CNS. The growth with UACC-257 melanoma was 103%; in the assay on M14 melanoma, 107%.

Regarding `COc1cccc(-c2nnc(COc3ccc(-c4nc5ccc(C)cc5[nH]4)cc3OC)o2)c1`, the growth in the assay on NCI-H23 lung is 88%; with NCI-H226 lung it was 84.6%; with NCI-H322M lung it was 98%; with HOP-62 NSCLC it was 101%; in the assay with NCI-H460 lung, 36.7%; with HOP-92 NSCLC, 74%. Moreover, the growth with NCI-H522 lung was 91.2%; with A549/ATCC NSCLC, 61.8%; with 786-0 renal it was 81.5%; in the assay on COLO 205 colon, 72.6%; in the assay with DU-145 prostate, 65.2%; in the assay on K-562 leukemia it was 13.5%. Besides, the growth with MALME-3M melanoma was 52.8%; in the assay with MDA-MB-231 breast, 64.5%; in the assay on RXF 393 renal, 85.1%; in the assay with SF-268 CNS, 101%; in the assay with SF-295 CNS, 99.2%; with SF-539 CNS it was 57.4%. Further, the growth with UACC-257 melanoma is 97.1%; in the assay with M14 melanoma, 53.9%.

As to `CCN(CC)CCOC(=O)c1ccc(N=Nc2ccc(O)c(OC)c2)cc1`, the growth in the assay with NCI-H23 lung is 94.5%; in the assay with NCI-H226 lung, 90.4%; with NCI-H322M lung, 90.9%; in the assay on HOP-62 NSCLC it was 98.8%; with NCI-H460 lung, 110%; in the assay with HOP-92 NSCLC it was 94.6%. Further, the growth was 63.8% in the assay with NCI-H522 lung; 91.1% with A549/ATCC NSCLC; 95.9% in the assay on 786-0 renal; 107% with COLO 205 colon; 108% with DU-145 prostate; 95.3% in the assay with K-562 leukemia. Besides, the growth with MALME-3M melanoma is 97%; in the assay on MDA-MB-231 breast, 110%; in the assay on RXF 393 renal it was 89.4%; in the assay with SF-268 CNS, 94.7%; in the assay with SF-295 CNS, 101%; in the assay on SF-539 CNS it was 96.4%. The values for the growth in the assay on UACC-257 melanoma and in the assay with M14 melanoma were 96.5% and 103%, respectively.
